Inconclusive results are not listed. Calls of active or inactive are those of the source. The calls were made as follows: active = hit-call score of the fitted dose curve at least 0.9, where 1 is the maximum; inconclusive = response in the unintended direction; inactive = score below 0.9.
Experiments:
[1] = target: Estrogen receptor (Homo sapiens) + Estrogen receptor beta (Homo sapiens) (UniProt P03372+Q92731); assay: OT_ER_ERaERb_0480: Odyssey Thera (OT) 8-hour HEK293T Protein-Complementation Assay for Estrogen Receptor-alpha/-beta Heterodimer (AID 2283352)
Summary of the method: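 HEK293T protein-fragment complementation assay of ER-alpha/ER-beta LBD heterodimerisation, read 8 h after dosing. Mean nuclear/cytoplasmic fluorescence intensity measured by laser scanning cytometry; gain of signal fitted relative to DMSO.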

PGR (gene 5241) [2] = target: PGR (gene 5241) (UniProt P06401); assay: NVS_NR_hPR: NovaScreen (NVS) Nuclear Receptor Binding Assay for human Progestron Receptor (PR) (AID 2283360);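 also: active means loss of bound radioligand signal versus DMSO baseline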
Summary of the method: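 T47D-derived receptor preparation, cell-free, with tritiated or iodinated radioligand displacement measured by scintillation 18 h post-dosing. Single 25 uM duplicate screen, then concentration series; signal loss relative to DMSO.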

rat CYP3A1, gene 25642 = assay: NVS_ADME_rCYP3A1: NovaScreen (NVS) CYP450-related Enzyme Activity (ADME) Assay for rat CYP3A1 (AID 2283126)
Summary of the method: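 Cell-free recombinant CYP assay with fluorescent substrate, read 0.5 h after dosing. Screened at 10 uM in duplicate, hits at up to 20 uM in concentration-response; loss of signal versus acetonitrile baseline.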

PGR (gene 5241) [3] = target: PGR (gene 5241) (UniProt P06401); assay: TOX21_PR_BLA_Followup_Agonist_ratio: Tox21 HEK293 Progesterone Receptor (PR) Agonism Beta-lactamase Follow-Up Assay, Ratio (AID 2283933)
Summary of the method: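 HEK293T PR-UAS-bla, 2% CS-FBS; 6 hr preincubation, cpd/DMSO pinned, 16 hr 37C/5% CO2; LiveBLAzer B/G 2 hr RT; FRET ch2/ch1 ratio, agonist direction vs DMSO. Viability by CellTiter-Glo in same wells.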

[4] = Tanguay_ZF_120hpf_YSE_legacy: (Legacy) Oregon State University Tanguay Lab 120 Hour Post-fertilization zebrafish Assay for Yolk Sac Edema (AID 2283634)
Summary of the method: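 Dechorionated Tropical 5D wild-type zebrafish embryos were exposed statically, one per well, from 6 to 120 hpf at 28C in 0.64% DMSO. Yolk sac edema was scored present/absent by brightfield at 120 hpf, and dead embryos were excluded.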

[5] = Tanguay_ZF_120hpf_AXIS_legacy: (Legacy) Oregon State University Tanguay Lab 120 Hour Post-fertilization zebrafish Assay for Body Axis Malformation (AID 2283635)
Summary of the method: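 Dechorionated wild-type Tropical 5D zebrafish embryos, one per well, statically exposed from 6 hpf to 120 hpf at 28C in 0.64% DMSO final. Body axis malformation scored present/absent by brightfield microscopy at 120 hpf; dead embryos excluded.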

[6] = Tanguay_ZF_120hpf_EYE_legacy: (Legacy) Oregon State University Tanguay Lab 120 Hour Post-fertilization zebrafish Assay for Eye Malformation (AID 2283636);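 also: binary presence or absence of eye malformation scored by brightfield in 120 hpf larvae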
Summary of the method: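 Dechorionated wild-type Tropical 5D zebrafish embryos were exposed statically from 6 hpf, one per well, to 120 hpf at 28C in sealed, foil-covered plates with 0.64% DMSO. Eye malformation was scored present/absent by brightfield microscopy against DMSO controls.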

[7] = Tanguay_ZF_120hpf_SNOU_legacy: (Legacy) Oregon State University Tanguay Lab 120 Hour Post-fertilization zebrafish Assay for Snout Malformation (AID 2283637)
Summary of the method: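 Tropical 5D wild-type zebrafish embryos, dechorionated with pronase at 4 hpf, were exposed singly from 6 hpf to 120 hpf statically at 28C in 0.64% DMSO. Snout malformation was scored present/absent by brightfield microscopy, fitted against DMSO.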

[8] = Tanguay_ZF_120hpf_JAW_legacy: (Legacy) Oregon State University Tanguay Lab 120 Hour Post-fertilization zebrafish Assay for Jaw Malformation (AID 2283638)
Summary of the method: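 Dechorionated Tropical 5D wild-type zebrafish embryos, one per well, exposed statically from 6 hpf to 120 hpf at 28C in 0.64% DMSO. Jaw malformation was scored by brightfield microscopy as present or absent. It was not scored in dead embryos.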

[9] = Tanguay_ZF_120hpf_OTIC_legacy: (Legacy) Oregon State University Tanguay Lab 120 Hour Post-fertilization zebrafish Assay for Otic Vesicle Malformation (AID 2283639)
Summary of the method: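 Embryos from 5D wild-type adults exposed in plates; DMSO 0.64% v/v final. Sealed, light-protected, 28C, static to 120 hpf. Otic vesicle malformation recorded as binary endpoint; gain-of-signal fitted vs DMSO.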

[10] = Tanguay_ZF_120hpf_PE_legacy: (Legacy) Oregon State University Tanguay Lab 120 Hour Post-fertilization zebrafish Assay for Pericardial Edema (AID 2283640)
Summary of the method: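 Tropical 5D wild-type zebrafish embryos were statically exposed until 120 hpf at 28C, with 0.64% DMSO final. Pericardial edema was scored by brightfield as present or absent; endpoints were not scored in dead embryos.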

[11] = Tanguay_ZF_120hpf_BRAI_legacy: (Legacy) Oregon State University Tanguay Lab 120 Hour Post-fertilization zebrafish Assay for Brain Malformation (AID 2283641)
Summary of the method: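 Tropical 5D wild-type zebrafish embryos exposed statically until 120 hpf at 28C, 0.64% DMSO final, sealed and dark. Brain malformation scored present/absent by brightfield at 120 hpf; dead embryos excluded. Trimethyltin chloride 5uM positive control.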

[12] = Tanguay_ZF_120hpf_SOMI_legacy: (Legacy) Oregon State University Tanguay Lab 120 Hour Post-fertilization zebrafish Assay for Somite Malformation (AID 2283647)
Summary of the method: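 Dechorionated Tropical 5D wild-type zebrafish embryos, one per well from 6 hpf, statically exposed at 28C to 120 hpf in 0.64% DMSO; somite malformation scored present/absent by brightfield; trimethyltin 5 uM positive control; dead embryos not scored.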

[13] = Tanguay_ZF_120hpf_PFIN_legacy: (Legacy) Oregon State University Tanguay Lab 120 Hour Post-fertilization zebrafish Assay for Pectoral Fin Malformation (AID 2283648);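 also: each larva judged yes or no for fin defect by brightfield with dead larvae skipped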
Summary of the method: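 Tropical 5D wild-type embryos, dechorionated with pronase at 4 hpf, were placed singly in wells at 6 hpf and statically exposed until 120 hpf at 28C, sealed and dark, with 0.64% (vol/vol) final DMSO; pectoral fin malformation scored present/absent.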

[14] = Tanguay_ZF_120hpf_CFIN_legacy: (Legacy) Oregon State University Tanguay Lab 120 Hour Post-fertilization zebrafish Assay for Caudal Fin Malformation (AID 2283649)
Summary of the method: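 Dechorionated Tropical 5D wild-type embryos, one per well from 6 hpf, static exposure to 120 hpf at 28C in 0.64% DMSO. Caudal fin malformation scored by brightfield as present/absent; not scored in dead embryos.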

[15] = Tanguay_ZF_120hpf_SWIM_legacy: (Legacy) Oregon State University Tanguay Lab 120 Hour Post-fertilization zebrafish Assay for Swim Bladder Malformation (AID 2283654);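 also: swim bladder malformation in each larva scored yes or no under brightfield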
Summary of the method: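 Dechorionated Tropical 5D wild-type embryos, placed singly from 6 hpf, were statically exposed at 28C to 120 hpf with 0.64% DMSO final; swim bladder malformation was scored present/absent by brightfield microscopy, gain of signal relative to DMSO controls.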

[16] = Tanguay_ZF_120hpf_TRUN_legacy: (Legacy) Oregon State University Tanguay Lab 120 Hour Post-fertilization zebrafish Assay for Truncated Body (AID 2283655)
Summary of the method: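 Dechorionated Tropical 5D wild-type embryos placed singly from 6 hpf and statically exposed to 120 hpf at 28C, final DMSO 0.64%. Truncated body scored as present/absent by brightfield; not scored in dead embryos.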

[17] = Tanguay_ZF_120hpf_NC_legacy: (Legacy) Oregon State University Tanguay Lab 120 Hour Post-fertilization zebrafish Assay for Notochord and Tail Malformation (AID 2283656)
Summary of the method: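 Dechorionated Tropical 5D wild-type zebrafish embryos, one per well from 6 hpf, statically exposed to 120 hpf at 28C in 0.64% DMSO final. Notochord distortion scored present/absent by brightfield; dead embryos excluded.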

[18] = Tanguay_ZF_120hpf_TR_legacy: (Legacy) Oregon State University Tanguay Lab 120 Hour Post-fertilization zebrafish Assay for Touch Response (AID 2283667)
Summary of the method: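 Tropical 5D wild-type zebrafish embryos were exposed statically in sealed, foil-covered plates at 28C until 120 hpf, with 0.64% (vol/vol) final DMSO. Touch response was scored as present or absent; embryos that died were not scored.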

[19] = Tanguay_ZF_120hpf_ActivityScore_legacy: (Legacy) Oregon State University Tanguay Lab 120 Hour Post-fertilization zebrafish Assay Score for Activity (AID 2283742)
Summary of the method: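 Tropical 5D wild-type zebrafish embryos, dechorionated with pronase at 4 hpf, were exposed singly from 6 hpf to 120 hpf statically at 28C in 0.64% DMSO. Malformations and mortality were scored as binary by brightfield, with the activity score combining 18 morphology components.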

Measured: AC50

Chain of PGR (gene 5241) (P06401 whole entry, looked up): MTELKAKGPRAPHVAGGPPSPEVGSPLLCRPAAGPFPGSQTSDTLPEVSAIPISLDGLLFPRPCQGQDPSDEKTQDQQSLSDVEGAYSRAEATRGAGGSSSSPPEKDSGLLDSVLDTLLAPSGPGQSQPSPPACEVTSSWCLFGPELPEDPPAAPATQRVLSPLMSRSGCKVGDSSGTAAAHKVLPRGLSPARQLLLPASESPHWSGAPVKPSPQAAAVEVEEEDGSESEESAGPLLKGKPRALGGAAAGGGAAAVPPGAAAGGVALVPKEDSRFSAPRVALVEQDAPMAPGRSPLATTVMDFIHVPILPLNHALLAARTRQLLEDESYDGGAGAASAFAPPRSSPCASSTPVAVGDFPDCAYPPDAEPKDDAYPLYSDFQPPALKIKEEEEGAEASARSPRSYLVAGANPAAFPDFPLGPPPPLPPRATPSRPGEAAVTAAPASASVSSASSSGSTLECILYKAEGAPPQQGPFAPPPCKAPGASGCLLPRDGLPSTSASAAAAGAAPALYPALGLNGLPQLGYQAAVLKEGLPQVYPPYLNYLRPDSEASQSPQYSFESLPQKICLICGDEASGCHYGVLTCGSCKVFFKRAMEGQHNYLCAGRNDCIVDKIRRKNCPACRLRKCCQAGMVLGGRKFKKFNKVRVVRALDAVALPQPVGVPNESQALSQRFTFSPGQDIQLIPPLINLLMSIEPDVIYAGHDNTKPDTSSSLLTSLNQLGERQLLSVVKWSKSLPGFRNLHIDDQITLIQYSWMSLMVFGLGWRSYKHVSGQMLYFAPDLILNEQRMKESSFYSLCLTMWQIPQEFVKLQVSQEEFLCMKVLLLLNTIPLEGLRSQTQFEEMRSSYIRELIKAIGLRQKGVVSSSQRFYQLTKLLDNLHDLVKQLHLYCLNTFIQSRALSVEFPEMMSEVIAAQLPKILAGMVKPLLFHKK
Chain of Estrogen receptor (Homo sapiens) + Estrogen receptor beta (Homo sapiens) (P03372 whole entry, looked up, the tested form may be a part): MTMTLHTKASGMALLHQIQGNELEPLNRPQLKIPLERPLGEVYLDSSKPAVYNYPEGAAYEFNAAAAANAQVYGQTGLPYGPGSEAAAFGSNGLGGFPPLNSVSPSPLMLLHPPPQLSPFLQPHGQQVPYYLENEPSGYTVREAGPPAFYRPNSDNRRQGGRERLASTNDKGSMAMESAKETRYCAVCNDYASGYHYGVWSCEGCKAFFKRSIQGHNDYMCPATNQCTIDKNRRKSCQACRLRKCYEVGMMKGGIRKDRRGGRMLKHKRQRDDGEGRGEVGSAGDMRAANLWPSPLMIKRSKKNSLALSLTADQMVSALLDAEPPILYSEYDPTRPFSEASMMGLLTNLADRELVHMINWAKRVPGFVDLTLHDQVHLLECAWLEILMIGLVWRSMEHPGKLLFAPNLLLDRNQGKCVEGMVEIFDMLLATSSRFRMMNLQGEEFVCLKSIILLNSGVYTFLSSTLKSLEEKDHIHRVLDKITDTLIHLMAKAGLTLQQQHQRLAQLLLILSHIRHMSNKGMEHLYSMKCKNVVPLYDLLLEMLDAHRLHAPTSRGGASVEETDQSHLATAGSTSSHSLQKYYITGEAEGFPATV
Chain of Estrogen receptor (Homo sapiens) + Estrogen receptor beta (Homo sapiens) (Q92731 whole entry, looked up, the tested form may be a part): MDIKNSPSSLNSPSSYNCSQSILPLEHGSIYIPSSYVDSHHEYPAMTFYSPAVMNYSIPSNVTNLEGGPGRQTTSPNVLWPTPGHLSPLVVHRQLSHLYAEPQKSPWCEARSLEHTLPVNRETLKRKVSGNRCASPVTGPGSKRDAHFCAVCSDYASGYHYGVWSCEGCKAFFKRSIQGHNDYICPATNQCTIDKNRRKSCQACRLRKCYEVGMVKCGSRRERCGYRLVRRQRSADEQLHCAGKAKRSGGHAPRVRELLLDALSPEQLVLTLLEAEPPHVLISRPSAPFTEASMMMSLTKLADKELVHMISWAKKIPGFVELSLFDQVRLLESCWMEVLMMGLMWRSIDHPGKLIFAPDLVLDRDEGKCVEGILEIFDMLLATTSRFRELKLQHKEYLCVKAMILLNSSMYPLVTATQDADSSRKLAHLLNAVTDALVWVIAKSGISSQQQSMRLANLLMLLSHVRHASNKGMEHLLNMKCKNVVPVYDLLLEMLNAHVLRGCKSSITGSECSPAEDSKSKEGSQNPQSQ

c1ccc(P(c2ccccc2)c2ccccc2)cc1
active: [1] 28500 nM

C=COCCCl
inactive: PGR (gene 5241) [2]

CCOC(=O)NC(=S)Nc1ccccc1NC(=S)NC(=O)OCC
active: rat CYP3A1, gene 25642 1530 nM

N#Cc1cc(I)c(O)c(I)c1
inactive: PGR (gene 5241) [3]

Cc1cc(C)c(C2=C(OC(=O)CC(C)(C)C)C3(CCCC3)OC2=O)c(C)c1
inactive: [1]

C[C@]12CC[C@H](O)C[C@H]1CC[C@@H]1[C@@H]2C[C@@H](O)[C@]2(C)[C@@H](C3=CC(=O)OC3)CC[C@]12O
inactive: PGR (gene 5241) [2]

O=C(CCl)c1ccccc1
active: [19] 1450 nM
not listed: [1] | PGR (gene 5241) [2] | rat CYP3A1, gene 25642 | PGR (gene 5241) [3]
inactive: all other assays above

C[C@]12CC[C@H]3[C@@H](CC[C@@]45O[C@@H]4C(O)=C(C#N)C[C@]35C)[C@@H]1CC[C@@H]2O
inactive: PGR (gene 5241) [3]

N#CCCCCC#N
not listed: [1] | PGR (gene 5241) [2] | rat CYP3A1, gene 25642 | PGR (gene 5241) [3]
inactive: all other assays above

CC1(C)[C@H](C(=O)O[C@H](C#N)c2cccc(Oc3ccccc3)c2)[C@@H]1C=C(Br)Br
inactive: rat CYP3A1, gene 25642

O=[N+]([O-])c1ccc(Cl)cc1
not listed: [1] | PGR (gene 5241) [2] | rat CYP3A1, gene 25642 | PGR (gene 5241) [3]
inactive: all other assays above

From PubChem BioAssay (EPA / NIEHS)
